Measurements taken from PubChem BioAssay (NCI).
The panel holds about 83,000 compounds, 20% with a hit somewhere; the sample as a whole holds those more often.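 Testing used 96-well plates and a 48-hour single-concentration exposure. Example: -40 means 40% of the starting cells died.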 The source made the active and inactive calls. How the source made its calls: active means growth percent below 10; inactive means the rest.

Legend:
Test in all cases: NCI-60 one-dose screen, 48 h (100 = growth as untreated, 0 = no growth, -100 = all killed)
Settings in all cases: 10 µM unless noted
NCI-H23 lung = test system: NCI-H23 lung
NCI-H226 lung = test system: NCI-H226 lung
NCI-H322M lung = test system: NCI-H322M lung
HOP-62 NSCLC = test system: HOP-62 NSCLC
NCI-H460 lung = test system: NCI-H460 lung
NCI-H522 lung = test system: NCI-H522 lung
A549/ATCC NSCLC = test system: A549/ATCC NSCLC
786-0 renal = test system: 786-0 renal
COLO 205 colon = test system: COLO 205 colon
DU-145 prostate = test system: DU-145 prostate

| Structure (SMILES) | growth (NCI-H23 lung) | growth (NCI-H226 lung) | growth (NCI-H322M lung) | growth (HOP-62 NSCLC) | growth (NCI-H460 lung) | growth (NCI-H522 lung) | growth (A549/ATCC NSCLC) | growth (786-0 renal) | growth (COLO 205 colon) | growth (DU-145 prostate) |
| --- | --- | --- | --- | --- | --- | --- | --- | --- | --- | --- |
| COC(=O)[C@]1(CCSC)N[C@H](c2cn(-c3ccccc3)nc2C)[C@@H]2C(=O)N(c3ccccc3)C(=O)[C@@H]21 | 94.9% (inactive) | 99.7% (inactive) | 115% (inactive) | 107% (inactive) | 106% (inactive) | 97.4% (inactive) | 103% (inactive) | 104% (inactive) | 112% (inactive) | 119% (inactive) |
| CCCCCCCC1(C)NC(=O)NC1=O (centres undefined) | 132% (inactive) | 113% (inactive) | 119% (inactive) | 102% (inactive) | 104% (inactive) | 99.6% (inactive) | 122% (inactive) | 108% (inactive) | 120% (inactive) | 115% (inactive) |
| CCCc1cc(=O)n2c(C(=O)Nc3ccccc3OC)c(C(=O)Nc3ccc(F)cc3)sc2n1 | 63% [30 µM] (inactive) | 62.3% [30 µM] (inactive) | 57.9% [30 µM] (inactive) | -16.7% [30 µM] (active) | 44.6% [30 µM] (inactive) | 46.7% [30 µM] (inactive) | 16.1% [30 µM] (inactive) | 36.2% [30 µM] (inactive) | 72.5% [30 µM] (inactive) | 53.9% [30 µM] (inactive) |
| CCN(CC)CCOc1ccccc1-n1c(C)ccc1-c1ccccc1 | 102% (inactive) | 92% (inactive) | 80.1% (inactive) | 106% (inactive) | 44.2% (inactive) | 101% (inactive) | 88.2% (inactive) | – | 70.3% (inactive) | 103% (inactive) |
| COc1cc(/C=C/c2nnc(-c3cc(-c4ccccc4)n[nH]3)o2)cc(OC)c1OC | 92.6% (inactive) | 100% (inactive) | 106% (inactive) | 102% (inactive) | 107% (inactive) | 85.4% (inactive) | 97.5% (inactive) | 118% (inactive) | – | 108% (inactive) |
| O=C(COC(=O)[C@H](C[Se][Se]C[C@H](NC(=O)c1ccc(Br)cc1F)C(=O)OCC(=O)c1ccc(F)cc1)NC(=O)c1ccc(Br)cc1F)c1ccc(F)cc1 | -37.3% (active) | -73.2% (active) | -23.2% (active) | -6.31% (active) | -35.6% (active) | -85.2% (active) | -41.2% (active) | -94.6% (active) | – | -100% (active) |
| CCC(C)CC(CC)NCCN1CCN(C(CC)CC(C)CC)C1=S (centres undefined) | 42.5% (inactive) | 47% (inactive) | 78.8% (inactive) | 29.1% (inactive) | 9.44% (active) | -12% (active) | 50.2% (inactive) | 56.5% (inactive) | – | 29.5% (inactive) |
| Cc1ccc(NC(=O)CSc2nnc3n(Cc4ccccc4)c(=O)c4c(C)c(C(N)=O)sc4n23)cc1 | 78.4% (inactive) | 28.9% (inactive) | 46.2% (inactive) | -7.47% (active) | -40.9% (active) | 31.5% (inactive) | 77.7% (inactive) | 16.9% (inactive) | – | 39% (inactive) |
| COc1cc(OC)c2cc(C(=O)O)c(=O)oc2c1 | 96.8% (inactive) | 96.8% (inactive) | 79.8% (inactive) | 103% (inactive) | 95.3% (inactive) | 97.3% (inactive) | 123% (inactive) | 83.9% (inactive) | – | 129% (inactive) |
| Cc1[nH]n(C(N)=S)c(=O)c1N=Nc1ccc(F)c(Cl)c1 | 102% (inactive) | 87% (inactive) | 110% (inactive) | 92.1% (inactive) | 114% (inactive) | 94.6% (inactive) | 106% (inactive) | 95.6% (inactive) | – | 100% (inactive) |
| O=C1Nc2ccc(F)cc2/C1=C/c1nc(-c2ccc(F)cc2)n2ccccc12 | 104% (inactive) | 110% (inactive) | 124% (inactive) | 96.4% (inactive) | 99.2% (inactive) | 108% (inactive) | 104% (inactive) | 114% (inactive) | – | 74.1% (inactive) |
| O=C(C(=O)N1CCOCC1)c1ccc(OC2OC(CO)C(O)C(O)C2O)cc1 (centres undefined) | 106% (inactive) | 107% (inactive) | 115% (inactive) | 107% (inactive) | 110% (inactive) | 79.9% (inactive) | 107% (inactive) | 103% (inactive) | – | 125% (inactive) |
| C=C(C)[C@@H]1C/C=C(/C=O)CC[C@@H]2O[C@@]2(C)CC/C=C(\C)CC1 | 116% (inactive) | 98.9% (inactive) | 91% (inactive) | 110% (inactive) | 98.7% (inactive) | 186% (inactive) | 104% (inactive) | 106% (inactive) | – | 112% (inactive) |
| S=C(Nc1ccc(C2=NCCN2)cc1)Nc1ccc(C2=NCCN2)cc1 | 82.7% (inactive) | 86.8% (inactive) | 117% (inactive) | 99.6% (inactive) | 106% (inactive) | 97.2% (inactive) | 99.9% (inactive) | 98.2% (inactive) | – | 107% (inactive) |
| COc1cc2c(cc1OC)C1CCN3C(=O)CCC3N1CC2 (centres undefined) | 99.3% (inactive) | 113% (inactive) | 124% (inactive) | 121% (inactive) | 107% (inactive) | 107% (inactive) | 113% (inactive) | 103% (inactive) | – | 111% (inactive) |
| O=C1Cc2cc(CCn3cncn3)c(Cl)cc2N1 | 24.1% (inactive) | 74.8% (inactive) | 92.7% (inactive) | 69.6% (inactive) | 83.9% (inactive) | 32.8% (inactive) | 59.8% (inactive) | 94.7% (inactive) | – | 96.5% (inactive) |
| COc1cc(C2NC(c3ccc(Cl)cc3)C(C)/C(=N/NC(N)=S)C2C)cc(OC)c1OC (centres undefined) | 92.6% (inactive) | 85.9% (inactive) | 97.7% (inactive) | 99% (inactive) | 100% (inactive) | 65.6% (inactive) | 94.9% (inactive) | 91.1% (inactive) | – | 117% (inactive) |
| CN(CC(=O)N(Cc1ccc(C2CCCCC2)cc1)c1ccc(C(=O)O)cc1)S(=O)(=O)c1c(F)c(F)c(F)c(F)c1F | -19.9% (active) | 97.4% (inactive) | 86.4% (inactive) | 60.6% (inactive) | 96% (inactive) | 44.7% (inactive) | 100% (inactive) | – | 12.9% (inactive) | -18% (active) |
| CC(NC(=O)C(C)Oc1ccc(Cl)cc1Cl)C(=O)O (centres undefined) | 91.9% (inactive) | 92.9% (inactive) | 122% (inactive) | 94.5% (inactive) | 101% (inactive) | 83.6% (inactive) | 116% (inactive) | 97.6% (inactive) | – | 108% (inactive) |
| Cc1nn(-c2ccccc2)c2nc3c(nc12)C(=O)CCC3 | 80.4% (inactive) | 107% (inactive) | 93.1% (inactive) | 92.9% (inactive) | 104% (inactive) | 74% (inactive) | 92.9% (inactive) | 88.5% (inactive) | – | 104% (inactive) |
| Cc1c(C(N)=O)sc2c1C(=O)N(Cc1ccccc1)C1=NN=C(c3ccc(Cl)cc3)CN12 | 58.9% (inactive) | 73.9% (inactive) | 38.1% (inactive) | 66.3% (inactive) | 28% (inactive) | 67.1% (inactive) | 46% (inactive) | 43% (inactive) | – | 46.1% (inactive) |
| COc1cc2c(c(OC)c1OC)-c1ccc(NN(C(=O)c3ccccc3)C(=O)c3ccccc3)c(=O)cc1[C@@H](NC(C)=O)CC2 (tested in a mixture with another compound) | 26.9% (inactive) | 73.3% (inactive) | 17.8% (inactive) | 46% (inactive) | 17.9% (inactive) | -8.35% (active) | 56.6% (inactive) | 31.4% (inactive) | – | 3.42% (active) |
| C/C(=N/N=C(N)N)c1ccc(Cl)cc1 | 95.1% (inactive) | 96% (inactive) | 90.2% (inactive) | 98.8% (inactive) | 102% (inactive) | 89% (inactive) | 106% (inactive) | 89.6% (inactive) | – | 106% (inactive) |
| CCCCCCCCCCCCNc1ncnc2[nH]ncc12 | 51.1% (inactive) | 72.9% (inactive) | 99.3% (inactive) | 93.4% (inactive) | 79.2% (inactive) | 76.1% (inactive) | 71.1% (inactive) | – | 95.4% (inactive) | 85.9% (inactive) |
| ClC1C2CC(c3ccccc32)C1Cl (centres undefined) | 106% (inactive) | 109% (inactive) | 123% (inactive) | 129% (inactive) | 110% (inactive) | 100% (inactive) | 110% (inactive) | 103% (inactive) | – | 118% (inactive) |
| O=C(Nc1ccc(Cl)cc1)Nc1ccc(Oc2nncc3ccccc23)cc1 | 0.498% (active) | -54.5% (active) | 60.9% (inactive) | 12.9% (inactive) | 21.5% (inactive) | -46.3% (active) | 40% (inactive) | – | 11.9% (inactive) | 11.2% (inactive) |
| N#CCCCCCn1c2ccccc2c2c3c(c4c5ccccc5[nH]c4c21)C(=O)N(O)C3=O | -5.54% (active) | 43.3% (inactive) | 19.9% (inactive) | 18.4% (inactive) | -7.73% (active) | -53.9% (active) | 25% (inactive) | – | 26.7% (inactive) | 18.5% (inactive) |
| Clc1ccc2c(Nc3ccc4oc(NCCN5CCCC5)nc4c3)ccnc2c1 | 88.7% (inactive) | 101% (inactive) | 90.1% (inactive) | 109% (inactive) | 96.4% (inactive) | 98.5% (inactive) | 92.9% (inactive) | – | 84.4% (inactive) | 71.1% (inactive) |
| CCCCn1c(Cc2ccc(Cl)cc2)nc2cc(OC)c(OC)cc2c1=O | 74.6% (inactive) | 66.4% (inactive) | 97.3% (inactive) | 91.2% (inactive) | 90.6% (inactive) | 71.6% (inactive) | 66.3% (inactive) | 84.4% (inactive) | – | 75.5% (inactive) |
